The values below come from PubChem BioAssay (EPA / NIEHS).

As a reminder, the AC50 is the midpoint of the concentration-response curve, whichever way the signal moves.

Structures are written as SMILES. Active and inactive are the calls of the source. How the source made its calls: active means hit-call score of the fitted dose curve at least 0.9, where 1 is the maximum; inactive means score below 0.9.

Read-out in test [1]: Matrix Metallopeptidase 1 (MMP1), MMP1 (gene 4312)
Description: BSK_BE3C_MMP1: BioMAP Diversity Plus: BE3C Assay for Matrix Metallopeptidase 1 (MMP1) Biomarker Activity (AID 2283024). The note with it: primary human bronchial epithelial cells; actives raise or lower the signal. An outline of the steps: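 Dose cells, wait 24 h, run MMP1 ELISA; cells are human bronchial epithelial primaries. Both increases and decreases relative to DMSO counted.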

Test [2] is described as follows: BSK_3C_Vis: BioMAP Diversity Plus: 3C Assay for Morphology Visualization (AID 2283025).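 Further: fitted both ways so gain or loss versus DMSO counts.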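 On AC50: light microscopy image of cell morphology used as background control.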 The note with it: primary human endothelial cells (HUVEC). The method in brief: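 Endothelial cells from human umbilical vein were treated with test chemicals for 24 h and inspected by light microscopy for changes in cell conformation.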
Read-out in test [3]: Pselectin, SELP (gene 6403)
Description: BSK_4H_Pselectin: BioMAP Diversity Plus: 4H Assay for Pselectin Biomarker Activity (AID 2283026). As to conditions: primary human endothelial cells (HUVEC); actives raise or lower the signal. The method in brief: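 Human vascular endothelium from umbilical vein; P-selectin measured by ELISA at 24 h post-dose, with cytotoxicity checked by sulforhodamine B total-protein staining in parallel cultures (0.1% SRB after 10% TCA fixation, read at 560 nm).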

The nature of test [4]: BSK_4H_SRB: Viability Assessment in the BioMAP Diversity Plus: 4H Assay (AID 2283027).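 Further: cells exposed to compound for 24 h before staining.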 The note with it: primary human endothelial cells (HUVEC). The method in brief:
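Absorbance at 560 nm of SRB-stained total protein served as the viability read-out in confluent primary human umbilical vein endothelium 24 h after chemical treatment. Curves were fitted bidirectionally against DMSO as negative control.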

Test [5] in a line: BSK_BE3C_SRB: Viability Assessment in the BioMAP Diversity Plus: BE3C Assay (AID 2283028). As to conditions: primary human bronchial epithelial cells. An outline of the steps:
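Cells (human bronchial epithelial, primary) are treated with chemicals, and after 24 h the parallel cultures are fixed in 10% TCA. These are then stained with 0.1% SRB and read at 560 nm. Gain or loss of signal is fitted relative to DMSO.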

Read-out in test [6]: Thrombomodulin, THBD (gene 7056)
Description: BSK_3C_Thrombomodulin: BioMAP Diversity Plus: 3C Assay for Thrombomodulin Biomarker Activity (AID 2283029). The note with it: primary human endothelial cells (HUVEC); actives raise or lower the signal. The method in brief: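 Thrombomodulin ELISA, human primary HUVEC, 24 h post-dose; data fitted in both directions relative to DMSO.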

Read-out in test [7]: Vascular endothelial growth factor receptor 2 (Homo sapiens) (UniProt P35968)
Description: BSK_4H_VEGFRII: BioMAP Diversity Plus: 4H Assay for Vascular endothelial growth factor receptor 2 (VEGFR2) Biomarker Activity (AID 2283031). The note with it: primary human endothelial cells (HUVEC); actives raise or lower the signal. The method in brief: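 ELISA read-out of VEGFRII in primary human umbilical vein endothelium, taken 24 h after chemical treatment. Responses are expressed relative to DMSO, with bidirectional fitting.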

Read-out in test [8]: Human Leukocyte Antigen - DR isotype (HLADR), HLA-DRA (gene 3122)
Description: BSK_BE3C_HLADR: BioMAP Diversity Plus: BE3C Assay for Human Leukocyte Antigen - DR isotype (HLADR) Biomarker Activity (AID 2283032). The note with it: primary human bronchial epithelial cells; actives raise or lower the signal. The method in brief:
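Signal came from an ELISA for HLA-DR in human bronchial epithelial primary cells harvested 24 h after treatment; gain- and loss-of-signal fitting used DMSO controls as reference.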

Read-out in test [9]: Vascular cell adhesion molecule 1 (VCAM1), VCAM1 (gene 7412)
Description: BSK_4H_VCAM1: BioMAP Diversity Plus: 4H Assay for Vascular cell adhesion molecule 1 (VCAM1) Biomarker Activity (AID 2283033).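 On outcome: cell-surface VCAM-1 protein measured by ELISA.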 The note with it: primary human endothelial cells (HUVEC); actives raise or lower the signal. The method in brief: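 Endpoint derived from bidirectional fitting against DMSO controls of VCAM-1 ELISA signal in umbilical vein endothelial cells sampled at 24 h following treatment.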

Read-out in test [10]: Interferon-gamma inducible Protein 10 (IP10), CXCL10 (gene 3627)
Description: BSK_BE3C_IP10: BioMAP Diversity Plus: BE3C Assay for Interferon-gamma inducible Protein 10 (IP10) Biomarker Activity (AID 2283034). As to conditions: primary human bronchial epithelial cells; actives raise or lower the signal. The method in brief: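 Using primary human bronchial epithelial cultures, the assay captures IP-10 by ELISA one day (24 h) after exposure. Parallel SRB staining of total protein flags overt cytotoxicity. Fits run bidirectionally relative to DMSO.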

Read-out in test [11]: Monokine induced gamma interferon (MIG), CXCL9 (gene 4283)
Description: BSK_BE3C_MIG: BioMAP Diversity Plus: BE3C Assay for Monokine induced gamma interferon (MIG) Biomarker Activity (AID 2283035).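 Further: MIG protein measured by ELISA in BE3C cultures after 24 h of dosing.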 The note with it: primary human bronchial epithelial cells; actives raise or lower the signal. The method in brief:
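MIG level was determined by ELISA after 24 h chemical treatment of primary human bronchial epithelial cells. Values were fitted bidirectionally with DMSO as the negative control and activity baseline.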

Read-out in test [12]: Transforming growth factor beta 1 (TGFb1), TGFB1 (gene 7040)
Description: BSK_BE3C_TGFb1: BioMAP Diversity Plus: BE3C Assay for Transforming growth factor beta 1 (TGFb1) Biomarker Activity (AID 2283036;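 further: TGF-b1 protein level measured by ELISA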). The note with it: primary human bronchial epithelial cells; actives raise or lower the signal. The method in brief: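 In this human primary bronchial epithelial system, an ELISA quantified TGF-b1 one day after dosing. Endpoint changes in either direction were fitted relative to DMSO.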

Read-out in test [13]: Plasminogen activator inhibitor-1 (PAI1), SERPINE1 (gene 5054)
Description: BSK_BE3C_PAI1: BioMAP Diversity Plus: BE3C Assay for Plasminogen activator inhibitor-1 (PAI1) Biomarker Activity (AID 2283037). The note with it: primary human bronchial epithelial cells; actives raise or lower the signal. The method in brief:
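PAI-1 biomarker levels in treated human bronchial epithelial cells are determined by ELISA at 24 h. Both increases and decreases relative to DMSO are fitted.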

Read-out in test [14]: urokinase plasminogen activator (uPA), PLAU (gene 5328)
Description: BSK_BE3C_uPA: BioMAP Diversity Plus: BE3C Assay for urokinase plasminogen activator (uPA) Biomarker Activity (AID 2283038).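 Further: uPA protein level quantified by ELISA in cell cultures; uPA read one day after compound addition.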 The note with it: primary human bronchial epithelial cells; actives raise or lower the signal. The method in brief: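 Bronchial epithelial cells (human, primary); chemical 24 h; uPA by ELISA; bidirectional fit vs DMSO. SRB (0.1%, after 10% TCA fixation, 560 nm) in parallel cultures for cytotoxicity.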

Read-out in test [15]: Urokinase-type plasminogen activator receptor (uPAR), PLAUR (gene 5329)
Description: BSK_BE3C_uPAR: BioMAP Diversity Plus: BE3C Assay for Urokinase-type plasminogen activator receptor (uPAR) Biomarker Activity (AID 2283039).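 On outcome: cells exposed to compound for one day before measurement.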 As to conditions: primary human bronchial epithelial cells; actives raise or lower the signal. The method in brief:
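A uPAR ELISA serves as the readout, taken 24 h after treating primary human bronchial epithelial cells. Responses in either direction are fitted against DMSO, which defines baseline activity.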

Read-out in test [16]: Interleukin-6 (IL6), IL6 (gene 3569)
Description: BSK_CASM3C_IL6: BioMAP Diversity Plus: CASM3C Assay for Interleukin-6 (IL6) Biomarker Activity for (AID 2283040). As to conditions: primary human coronary artery smooth muscle cells; actives raise or lower the signal.

Read-out in test [17]: Interleukin-8 (IL8), CXCL8 (gene 3576)
Description: BSK_CASM3C_IL8: BioMAP Diversity Plus: CASM3C Assay for Interleukin-8 (IL8) Biomarker Activity (AID 2283042).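 Further: IL-8 protein level quantified by ELISA.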 As to conditions: primary human coronary artery smooth muscle cells; actives raise or lower the signal.

Read-out in test [18]: Human Leukocyte Antigen - DR isotype (HLADR), HLA-DRA (gene 3122)
Description: BSK_CASM3C_HLADR: BioMAP Diversity Plus: CASM3C Assay for Human Leukocyte Antigen - DR isotype (HLADR) Biomarker Activity (AID 2283043).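 Further: cell-surface HLA-DR protein level quantified by ELISA.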 As to conditions: primary human coronary artery smooth muscle cells; actives raise or lower the signal.

Read-out in test [19]: Urokinase-type plasminogen activator receptor (uPAR), PLAUR (gene 5329)
Description: BSK_4H_uPAR: BioMAP Diversity Plus: 4H Assay for Urokinase-type plasminogen activator receptor (uPAR) Biomarker Activity (AID 2283030). The note with it: primary human endothelial cells (HUVEC); actives raise or lower the signal. The method in brief:
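Cell-surface uPAR ELISA signal, measured 24 h after dosing human umbilical vein endothelial cells, was analyzed with bidirectional fitting relative to DMSO. Parallel SRB staining of total protein tracked overt cytotoxicity.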

Read-out in test [20]: Tissue plasminogen activator (tPA), PLAT (gene 5327)
Description: BSK_BE3C_tPA: BioMAP Diversity Plus: BE3C Assay for Tissue plasminogen activator (tPA) Biomarker Activity (AID 2283041).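 Further: tPA level quantified by ELISA one day after compound addition.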 As to conditions: primary human bronchial epithelial cells; actives raise or lower the signal. The method in brief:
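Bidirectional curve fitting relative to DMSO defined activity, with tPA detected by ELISA in chemically treated human bronchial epithelial primary cells at 24 hours.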

`CC(=O)C(Cl)C(=O)N(C)C` (configuration not stated): the result in [1], in [4], in [5], in [6], in test [7] and in test [11] was inactive. For the same compound, the outcome in [12], in test [13], in [14], in test [15], in [16] and in test [17] was inactive. Further, the AC50 in test [2] is 37.5 µM (active); in [3], 15.6 µM (active); in test [8], 26.9 µM (active); in test [9], 24.3 µM (active); in test [10], 20 µM (active); in test [18] it was 10.1 µM (active).

In the case of `O=[N+]([O-])c1ccc2c3c(cccc13)CC2`, the result in test [1], in [3], in test [4], in test [5], in test [6] and in test [19] was inactive. Also, the result in test [7], in [8], in [9], in [10], in test [11] and in test [12] was inactive. Further, the outcome in test [13], in test [14], in test [16], in [17] and in test [18] was inactive. Moreover, the AC50 was 8.8 µM (active) in [2] and 1.19 µM (active) in test [15].

For the compound `CC(C)c1ccc(CO)cc1`, the outcome in [1], in test [2], in [3], in test [4], in test [5] and in [6] was inactive. Moreover, the result in [7], in test [8], in test [9], in test [10], in test [11] and in test [12] was inactive. Besides, the result in [13], in test [14], in test [15], in test [16], in test [20] and in test [17] was inactive. Further, the result in test [18] was inactive.

In the case of `CCNc1nc(NC(C)(C)C)nc(SC)n1`, the outcome in test [1], in [2], in test [3], in test [4], in test [5] and in test [6] was inactive. Further, the outcome in [8], in [9], in [10], in [11], in [12] and in [13] was inactive. Further, the result in test [14], in test [15], in test [16], in test [20], in test [17] and in [18] was inactive.

Regarding `COc1cc(OC)nc(NC(=O)NS(=O)(=O)c2ncccc2C(=O)N(C)C)n1`, the result in test [1], in test [2], in test [3], in [4], in test [5] and in test [6] was inactive. Also, the result in test [7], in test [8], in test [9], in test [10], in [11] and in test [12] was inactive. Further, the result in [13], in test [14], in test [15], in test [16], in [17] and in test [18] was inactive.
